For 155 variants, enrichment ratio results are on record in a collection of fitness landscapes (doi:10.1126/science.1257360).

In all, about 140,000 sequences were measured (“enrichment ratio after two sorts for PhoP signalling”: median about 0, highest 2% from about 11 on). The sample holds the highest values, similar sequences and a random draw of the others, so the mix is not that of the screen.

First the molecules themselves.
B1: PhoQ; a variant is named by its letters at X, in order, P23837 (parent)
chain: MKKLLRLFFPLSLRVRFLLATAAVVLVLSLAYGMVALIGYSVSFDKTTFRLLRGESNLFYTLAKWENNKLHVELPENIDKQSPTMTLIYDENGQLLWAQRDVPWLMKMIQPDWLKSNGFHEIEADVNDTSLLLSGDHSIQQQLQEVREDDDDAEMTHSVAVNVYPATSRMPKLTIVVVDTIPVELKSSYMVWSWFIYVLSANLLLVIPLLWVAAWWSLRPIEALAKEVRELEEHNRELLNPATTRELTSLVRNLNRLLKSERERYDKYRTTLTDLTHSLKTPLXXLQXXLRSLRSEKMSVSDAEPVMLEQISRISQQIGYYLHRASMRGGTLLSRELHPVAPLLDNLTSALNKVYQRKGVNISLDISPEISFVGEQNDFVEVMGNVLDNACKYCLEFVEISARQTDEHLYIVVEDDGPGIPLSKREVIFDRGQRVDTLRPGQGVGLAVAREITEQYEGKIVAGESMLGGARMEVIFGRQHSAPKDE

The assay covers variants of B1. The assay can be described thus: enrichment ratio after two sorts for PhoP signalling (ratio (wild type AVST 3.29)); higher = more functional. Conditions: with PhoP (E. coli).
For WEER, the enrichment ratio is no more than 0.25. As for ADHC, the enrichment ratio was no more than 0.25.

For the variant NYMN, the enrichment ratio was no more than 0.25. With WKDT the figure was no more than 0.25; with EGGF, no more than 0.25; with WIPQ, no more than 0.25.

Take TQYQ: the enrichment ratio amounted to 27.1.

Regarding IQYQ, the enrichment ratio was no more than 0.25. With TQYD the figure was 3.43. With TGDI the figure was no more than 0.25. With WKRD the figure was no more than 0.25; with KGIQ, no more than 0.25. Turning to NVAN, the enrichment ratio was no more than 0.25.

With SPAN, the enrichment ratio was no more than 0.25. With TVAT the figure was 16.8; with PVAA, no more than 0.25; with NVAG, no more than 0.25. With FVAT, the enrichment ratio was no more than 0.25. With TVAG the figure was 17.8; with NVAT, no more than 0.25. With PVAG the figure was no more than 0.25. With TVAA the figure was 20.7; with TVAN, 16.9. Take FVAA: the enrichment ratio was no more than 0.25. As to RYVN, the enrichment ratio is no more than 0.25.

Take RYKH: the enrichment ratio was no more than 0.25.

Take MFLN: the enrichment ratio is no more than 0.25. With RRDC the figure was no more than 0.25; with MLNF, no more than 0.25. With TVAS, the enrichment ratio turned out to be 14.3. The result for TVMT reads 12.2.

For the variant NVAS, the enrichment ratio was no more than 0.25. As to KCMT, the enrichment ratio is no more than 0.25. The result for FVAS reads no more than 0.25. The result for PVMT reads no more than 0.25. The result for SHAN reads no more than 0.25; that for NHAN, no more than 0.25; that for THAN, 13.2.

Turning to PEFN, the enrichment ratio is no more than 0.25. The result for PTTH reads 1.43. Consider DIRA, for which the enrichment ratio is no more than 0.25. On to HQWG, for which the enrichment ratio was no more than 0.25. For the variant AHSS, the enrichment ratio is no more than 0.25. The result for AQSS reads 11.7; that for ANSS, 12.7; that for AKSS, 8.3. The result for ANSR reads no more than 0.25; that for NGSS, no more than 0.25. As to AGSK, the enrichment ratio came to 0.857. With AGSS the figure was 11.2.

With ADSS, the enrichment ratio was no more than 0.25.

Take LTKW: the enrichment ratio was no more than 0.25. For the variant FSPG, the enrichment ratio is no more than 0.25. On to VPLL, for which the enrichment ratio was no more than 0.25. With NLEV the figure was no more than 0.25; with EVYR, no more than 0.25; with QKGY, no more than 0.25.

For the variant KAYC, the enrichment ratio was no more than 0.25. With TAYC the figure was 11.3; with QTYC, 0.887. On to QGYC, for which the enrichment ratio was 13.7.

Take RGYC: the enrichment ratio is no more than 0.25. With TGYC the figure was 13.2; with YAYC, no more than 0.25; with NGYC, no more than 0.25.

As to FFYC, the enrichment ratio was no more than 0.25. The result for KTHY reads no more than 0.25; that for GMIR, 1.56; that for TGTT, 11.2. With NPLD the figure was no more than 0.25; with SLDR, no more than 0.25. With TAGG the figure was 3.74; with VTSS, no more than 0.25; with YGPF, no more than 0.25. With MAMI, the enrichment ratio is 8.98.

In the case of NIML, the enrichment ratio amounted to 6.63.

As for APML, the enrichment ratio is no more than 0.25. With AGML the figure was 16.1; with TTML, 28.8. With NEML the figure was 0.665; with AEML, 14.4; with ANML, 13. The result for YWML reads no more than 0.25; that for QEML, no more than 0.25; that for PNML, no more than 0.25. As to WIML, the enrichment ratio is no more than 0.25.

For HMSC, the enrichment ratio was no more than 0.25.

RRES: the enrichment ratio is no more than 0.25. The result for YPTI reads no more than 0.25.

As for IDRY, the enrichment ratio is no more than 0.25.

With ADML, the enrichment ratio amounted to 21.8. With FDML the figure was no more than 0.25. For ACRL, the enrichment ratio was no more than 0.25. SQML: the enrichment ratio was 4.5. With ACIL the figure was 10.3; with AQML, 24.2; with ACML, 17.8. Consider NHML, for which the enrichment ratio is no more than 0.25. The result for YHML reads no more than 0.25.

With WQML, the enrichment ratio is no more than 0.25. Turning to AKML, the enrichment ratio came out at 9.72. As to THML, the enrichment ratio turned out to be 12.8. The result for LQYI reads no more than 0.25; that for LLQA, no more than 0.25. The result for YWKI reads no more than 0.25.

In the case of RIIT, the enrichment ratio is no more than 0.25.

Regarding VAHN, the enrichment ratio is no more than 0.25.

Take PEIM: the enrichment ratio is no more than 0.25. The result for VACQ reads no more than 0.25; that for AWDP, no more than 0.25. With AYET the figure was no more than 0.25; with GVGM, no more than 0.25. Consider RTSP, for which the enrichment ratio is no more than 0.25. Take PEMC: the enrichment ratio is no more than 0.25. With IARY the figure was no more than 0.25; with AYML, no more than 0.25; with EQML, no more than 0.25. The result for ATML reads 11.3; that for VHML, no more than 0.25; that for AIML, 21.2. The result for NQML reads no more than 0.25; that for YAML, 8.51. AAML: the enrichment ratio was determined as 14.7. The result for KKML reads no more than 0.25. On to IAML, for which the enrichment ratio amounted to 4.62. The result for TQML reads 22.5; that for AHML, 4.34; that for NGCN, no more than 0.25.

In the case of YSQW, the enrichment ratio is no more than 0.25. As for TCLD, the enrichment ratio is no more than 0.25. With PESS the figure was no more than 0.25; with GGCM, 9.15; with GACK, no more than 0.25.

Turning to GICM, the enrichment ratio amounted to 38.3. With GACM the figure was 12.2; with GEWM, no more than 0.25; with GNCM, 11.7. In the case of GICK, the enrichment ratio stood at 9.7. With GTCM the figure was 5.28. For GAAM, the enrichment ratio was no more than 0.25.

As for GECM, the enrichment ratio turned out to be 15.3. With RICM the figure was no more than 0.25; with GECK, no more than 0.25. With SFIL the figure was no more than 0.25; with GTSW, no more than 0.25; with QVGM, 0.458. TTQP: the enrichment ratio is no more than 0.25. For LWAS, the enrichment ratio is no more than 0.25.

For the variant DYTN, the enrichment ratio is no more than 0.25. With TRCM the figure was 12.4; with HRCM, no more than 0.25. The result for KRCM reads no more than 0.25; that for KMCM, no more than 0.25. With GMCM the figure was 22; with GMCK, no more than 0.25.
